Values without a mark were called inactive. How the calls were made is not given here.

The assay deals with Pantothenate synthetase (Mycobacterium tuberculosis (strain ATCC 25618 / H37Rv)) (UniProt P9WIL5). Put plainly: Coupled enzyme confirmation of inhibitors against recombinant Mtb PanC (AID 375).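 Further: 0% = full reaction with vehicle and 100% = no enzyme background.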 The following applies: coupled enzyme assay; at 10 µM, active compounds read high.
Pantothenate synthetase (Mycobacterium tuberculosis (strain ATCC 25618 / H37Rv)), sequence (P9WIL5 whole entry, looked up): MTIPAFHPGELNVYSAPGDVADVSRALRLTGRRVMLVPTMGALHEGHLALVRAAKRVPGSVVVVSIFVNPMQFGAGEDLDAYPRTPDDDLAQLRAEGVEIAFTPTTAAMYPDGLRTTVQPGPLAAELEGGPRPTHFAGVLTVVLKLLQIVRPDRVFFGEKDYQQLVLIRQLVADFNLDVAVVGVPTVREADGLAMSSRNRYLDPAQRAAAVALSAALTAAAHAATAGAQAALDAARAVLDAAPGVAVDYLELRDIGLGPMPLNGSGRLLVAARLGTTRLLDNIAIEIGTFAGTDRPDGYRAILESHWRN
For `CCc1cc(-c2[nH]ncc2-c2ccc3c(c2)OCO3)c(O)cc1O`, the inhibition (in general, the percentage by which the read-out fell short of the control) is 0%.
In the case of `CCOC(=O)CSc1cn2c(n1)CCC2` it was 3%.
In the case of `CCN1CCN(c2ncnc3c2cnn3-c2ccc(C)cc2C)CC1` it was 9%.
The result for `CCn1c(SCC(=O)Nc2ccccc2N2CCCCC2)nc2c1c(=O)n(C)c(=O)n2C` reads 2%; that for `CSc1ccccc1NC(=O)CN(Cc1ccccc1)S(C)(=O)=O`, 0%; that for `CCc1nnc(NC(=O)C2Cc3ccccc3CN2S(=O)(=O)c2cccs2)s1` (stereo not given), 1%.
`COc1cc(C2Oc3cc(C4Oc5cc(O)cc(O)c5C(=O)C4O)ccc3OC2CO)ccc1O` (stereo not given): the inhibition was 0%.
The result for `CCCn1c(N2CCN(CC(=O)NCc3cccs3)CC2)nc2ccccc21` reads 9%; that for `CSc1ccccc1N=CC1=C(O)CC(C)(C)CC1=O`, 0%.
Take `COC(=O)C1=C(C)OC(N)=C(C#N)C1c1c(C)nn(-c2ccccc2)c1Cl` (stereo not given): the inhibition is 0%.
As to `COc1cc2c(cc1OC)C(c1ccc(C)o1)CC(=O)N2` (stereo not given), the inhibition is 3%.
Consider `CCOC(=O)C1CCN(S(=O)(=O)c2cc(Cl)c(C)cc2OC)CC1`, for which the inhibition was 4%.
The result for `O=C(NCc1ccco1)c1cc2cc3ccc(Cl)cc3nc2o1` reads 4%; that for `O=C(CSc1ncnc2c1cnn2Cc1ccccc1)Nc1ccc2c(c1)OCCO2`, 5%; that for `COC(=O)c1ccsc1NC(=O)CN1C(=O)CCC1=O`, 0%.
In the case of `CCn1cc(C(=O)NCC2CCCO2)c(=O)c2cc(S(=O)(=O)N(C)C3CCCCC3)ccc21` (stereo not given) it was 5%; in that of `CCN(CC)CCOC(=O)c1c(C)oc2ccc(O)cc12`, 0%.
On to `CC1(C)Cc2noc(N)c2C(C)(C)N1OC(=O)c1ccccc1`, for which the inhibition is 0%.
The result for `O=C(Nc1cccc(Cl)c1)N1CCN(Cc2ccccc2)CC1` reads 5%; that for `COCCn1nnnc1CN1CCC(Cc2ccccc2)CC1`, 0%.
For `Cc1ccccc1OCc1nc2ccccc2c(=O)n1/N=C/c1ccco1`, the inhibition is 0%.
With `Cc1ccnc(NC(=O)CCC(=O)N(CC(=O)NC2CCCCC2)c2cccc(C)c2C)c1`, the inhibition was 0%.
In the case of `COC(=O)C1=C(C)NC(=O)C1(Nc1ccc(Cl)cn1)C(F)(F)F` (stereo not given) it was 0%; in that of `CCCCCOc1ccc(C2NC(=O)NC2=O)cc1` (stereo not given), 0%; in that of `COC(=O)CNC(=O)c1c(C)cc(=O)oc1C`, 3%.
The result for `COc1ccccc1Nc1ccc(C(=O)NC2CCCCC2)cn1` reads 0%; that for `O=C1c2ccccc2CN1CCNS(=O)(=O)c1ccc(Cl)cc1`, 9%.
Take `O=C(Cn1nnc(-c2cc(Cl)ccc2-n2cnnn2)n1)N1CCCc2ccccc21`: the inhibition was 0%.
`COc1cccc(NC(=O)C2C3C=CC4(O3)C2C(=O)N(C(C)C)C4C(=O)NC2CCCCC2C)c1` (stereo not given): the inhibition was 2%.
In the case of `CC1CCc2cc(F)cc3c(O)c(C(=O)Nc4cnccn4)c(=O)n1c23` (stereo not given) it was 0%; in that of `Cc1[nH]c2c(C)cccc2c(=O)c1Br`, 0%; in that of `N#CCCN1CCN(S(=O)(=O)c2ccc(S(=O)(=O)NC3CCCC3)cc2)CC1`, 0%.
With `O=C(c1ccc2ccccc2n1)N1CCN(c2ccccc2)CC1`, the inhibition was 0%.
In the case of `CCOC(=O)Cc1csc(NC(=O)CSc2nnc(-c3ccncc3)n2Cc2ccco2)n1` it was 0%.
In the case of `Cc1ccsc1C(C(=O)NC1CCCCC1)N(C(=O)Cc1cccs1)C1CC1` (stereo not given) it was 0%; in that of `C[N+](C)(C)CCCCCCCCCC[N+](C)(C)C`, 4%.
The result for `O=C1CCCc2c1cc(C(=O)NCCCN1CCOCC1)c(=O)n2-c1ccc(Cl)cc1` reads 0%.
`CCN(CC)CCCN(Cc1cc2cc(OC)ccc2[nH]c1=O)C(=O)Nc1ccccc1`: the inhibition was 9%.
On to `CCNC(=O)C1CC(=O)N(Cc2ccc3c(c2)OCO3)C(=Nc2ccc(OCC)cc2)S1` (stereo not given), for which the inhibition is 0%.
For the molecule `O=C(c1cnn2c(C(F)F)cc(C3CC3)nc12)N1CCOCC1`, the inhibition was 1%.

Source of the values: PubChem BioAssay.
